Results on eight compounds are retold here after PubChem BioAssay (NCATS).

Experiment [1] deals with Ubiquitin carboxyl-terminal hydrolase 1 (Homo sapiens) (UniProt O94782). The experiment can be described thus: Inhibitors of USP1/UAF1: Pilot qHTS (AID 504865; active = well fitted inhibition curve with a large enough effect;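 also: rhodamine fluorescence freed from ubiquitin-rhodamine substrate followed over time; top concentration of the series differs between compounds; % is scaled to controls: 0 for no effect and ±100 for the full control effect; nearly all actives have a fitted effect of over 35% in size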). An outline of the steps: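 In 50mM HEPES pH 7.8 containing 0.5mM EDTA, 1mM TCEP, 0.1 mg/ml BSA and 0.01% Tween-20, 1nM USP1/UAF1 is exposed to compound for 15 min, then Ub-Rho (150nM final) is added and fluorescence is read over time.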
(In qHTS, concentration-response curves come from the screen itself.)

Experiment [2] addresses Estrogen receptor (Homo sapiens) (UniProt P03372). As to the kind of experiment: qHTS assay for small molecule antagonists of estrogen receptor alpha signaling (AID 588513; active = well fitted curve in the direction sought with a large enough effect in the signal ratio, with a control signal flat, not every such curve was filed as active; the % refers to the signal ratio; also: % is scaled to controls: 0 for no effect and ±100 for the full control effect). An outline of the steps:
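Fluorescence from CCF4 substrate after 2 h at room temperature gave reporter activity; cells had been exposed to compound and 0.5nM 17-beta-estradiol for 18 h at 37 C. Hill-equation fitting yielded IC50 and maximal response.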

The target is the same in experiment [3]. The experiment can be described thus: qHTS assay for small molecule agonists of estrogen receptor alpha signaling (AID 588514).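 Also: 0% = vehicle only and 100% = reference agonist; nearly all actives have a fitted effect of over 70% in size.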 In a few lines: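 ER-alpha-UAS-bla GripTite HEK 293 cells in medium with 2% charcoal/dextran-treated FBS were treated with compound titrations at 37 C for 18 hrs; beta-lactamase reporter read by CCF4 fluorescence after 2 hrs at RT.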

Experiment [4] deals with Androgen receptor (Homo sapiens) (UniProt P10275). The experiment can be described thus: qHTS assay for small molecule agonists of androgen receptor signaling (AID 588515; active = well fitted curve in the direction sought with a large enough effect in the signal ratio, with a control signal flat; the % refers to the signal ratio; also: % is scaled to controls: 0 for no effect and ±100 for the full control effect). The conditions noted are these: AR-UAS-bla HEK293, beta-lactamase ratio, agonist 16 h; stronger effect = higher value. In a few lines: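 EC50 and efficacy came from Hill fits of titrations (up to 92 uM) normalized to 30 nM R1881 as 100% and DMSO as 0%. Compound exposure was 16 h at 37 C on AR-UAS-bla HEK293 cells, with a 405/460/530 nm CCF4 fluorescence read.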
Sequence of Androgen receptor (Homo sapiens) (P10275 whole entry, looked up): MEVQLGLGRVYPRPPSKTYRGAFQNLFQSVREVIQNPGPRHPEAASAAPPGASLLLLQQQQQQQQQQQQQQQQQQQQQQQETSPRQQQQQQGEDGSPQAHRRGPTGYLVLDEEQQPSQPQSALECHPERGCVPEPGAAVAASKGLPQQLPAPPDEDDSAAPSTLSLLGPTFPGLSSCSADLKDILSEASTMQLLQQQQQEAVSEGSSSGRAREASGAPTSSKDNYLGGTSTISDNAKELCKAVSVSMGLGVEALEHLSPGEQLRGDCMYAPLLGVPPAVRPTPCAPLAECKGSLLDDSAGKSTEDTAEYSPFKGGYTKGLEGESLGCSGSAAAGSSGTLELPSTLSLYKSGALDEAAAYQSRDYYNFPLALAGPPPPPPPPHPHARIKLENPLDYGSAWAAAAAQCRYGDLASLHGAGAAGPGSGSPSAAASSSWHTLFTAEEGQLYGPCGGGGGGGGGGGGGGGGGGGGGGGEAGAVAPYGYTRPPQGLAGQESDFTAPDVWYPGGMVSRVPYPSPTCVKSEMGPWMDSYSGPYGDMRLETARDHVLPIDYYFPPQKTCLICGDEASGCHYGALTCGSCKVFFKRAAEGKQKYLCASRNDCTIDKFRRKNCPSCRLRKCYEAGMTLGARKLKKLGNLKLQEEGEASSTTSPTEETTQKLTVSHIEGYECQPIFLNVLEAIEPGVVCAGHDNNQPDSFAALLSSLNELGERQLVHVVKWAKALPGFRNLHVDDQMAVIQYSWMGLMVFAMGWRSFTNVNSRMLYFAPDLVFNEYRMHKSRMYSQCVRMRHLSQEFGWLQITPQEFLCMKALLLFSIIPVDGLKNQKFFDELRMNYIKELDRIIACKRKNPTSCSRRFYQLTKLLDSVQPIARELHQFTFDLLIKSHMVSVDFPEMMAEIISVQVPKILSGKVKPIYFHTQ

Experiment [5] shares this target. As to the kind of experiment: qHTS assay for small molecule antagonists of androgen receptor signaling (AID 588516; active = well fitted curve in the direction sought with a large enough effect in the signal ratio, with a control signal flat, not every such curve was filed as active; the % refers to the signal ratio; also: % is scaled to controls: 0 for no effect and ±100 for the full control effect). In a few lines:
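Cells were plated and incubated 5 h, compounds added in titration, then R1881 (10 nM final) as agonist. After 16 h at 37 C, CCF4 substrate was loaded for 2 h at room temperature and fluorescence measured.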

For experiment [6], the target named is Bile acid receptor (Homo sapiens) (UniProt Q96RI1). As to the kind of experiment: qHTS assay for small molecule antagonists of farnesoid X receptor signaling (AID 588526). Also: potency is read from the fitted curve at half-maximal effect. An outline of the steps: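 Concentration-response titrations were fitted to the Hill equation for half-maximal inhibition and maximal response, with data normalised to 50 uM chenodeoxycholic acid and DMSO control wells. Cells: FXR-UAS-bla HEK293T, dialyzed FBS.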
Sequence of Bile acid receptor (Homo sapiens) (Q96RI1 whole entry, looked up): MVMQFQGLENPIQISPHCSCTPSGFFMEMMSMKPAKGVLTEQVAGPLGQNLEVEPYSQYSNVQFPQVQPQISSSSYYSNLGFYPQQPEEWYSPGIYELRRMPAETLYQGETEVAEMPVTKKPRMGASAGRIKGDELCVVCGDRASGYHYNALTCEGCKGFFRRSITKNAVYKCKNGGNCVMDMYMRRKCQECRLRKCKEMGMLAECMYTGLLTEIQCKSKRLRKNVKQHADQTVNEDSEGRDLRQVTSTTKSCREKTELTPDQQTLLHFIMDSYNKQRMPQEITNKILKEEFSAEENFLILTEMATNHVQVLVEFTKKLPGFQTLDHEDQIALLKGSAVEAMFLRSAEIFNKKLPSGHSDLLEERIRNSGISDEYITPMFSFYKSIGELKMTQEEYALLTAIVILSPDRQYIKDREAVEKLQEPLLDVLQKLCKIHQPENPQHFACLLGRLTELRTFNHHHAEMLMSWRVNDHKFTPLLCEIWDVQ

Experiment [7] in a line: qHTS assay for small molecule antagonists of peroxisome proliferator-activated receptor delta signaling (AID 588535; active = well fitted inhibition curve with a large enough effect in the signal ratio, with a control signal flat, not every such curve was filed as active; the % refers to the signal ratio;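 as to max response: cells co-treated with a PPAR-delta agonist as stimulator during compound exposure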). The settings on record: HEK293T PPARd-UAS-bla, beta-lactamase FRET ratio, 18 h; 460 nm channel. In a few lines:
(§1)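 GeneBLAzer PPAR-delta-UAS-bla HEK293T cells in medium with 2% charcoal/dextran FBS were preincubated 5 hrs at 37 C, then given compounds, incubated 18 hrs at 37 C, and read by CCF4 beta-lactamase fluorescence; IC50 from Hill fits.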

For experiment [8], the target named is Peroxisome proliferator-activated receptor delta (Homo sapiens) (UniProt Q03181). The experiment is described as above. In a few lines:
as §1

Experiment [9] deals with Peroxisome proliferator-activated receptor gamma (Homo sapiens) (UniProt P37231). The experiment can be described thus: qHTS assay for small molecule agonists of peroxisome proliferator-activated receptor gamma signaling (AID 588536; active = well fitted curve in the direction sought with a large enough effect in the signal ratio, with a control signal flat, not every such curve was filed as active; the % refers to the signal ratio;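 also: 0% = DMSO basal wells and 100% = rosiglitazone at 2 µM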). In a few lines: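 PPAR-gamma-UAS-bla HEK293 cells in medium with 1% charcoal/dextran-treated FBS were exposed to compounds for 16 h at 37 C. Beta-lactamase activity was read with CCF4 substrate (405 nm excitation, 460/530 nm emission).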
Sequence of Peroxisome proliferator-activated receptor gamma (Homo sapiens) (P37231 whole entry, looked up): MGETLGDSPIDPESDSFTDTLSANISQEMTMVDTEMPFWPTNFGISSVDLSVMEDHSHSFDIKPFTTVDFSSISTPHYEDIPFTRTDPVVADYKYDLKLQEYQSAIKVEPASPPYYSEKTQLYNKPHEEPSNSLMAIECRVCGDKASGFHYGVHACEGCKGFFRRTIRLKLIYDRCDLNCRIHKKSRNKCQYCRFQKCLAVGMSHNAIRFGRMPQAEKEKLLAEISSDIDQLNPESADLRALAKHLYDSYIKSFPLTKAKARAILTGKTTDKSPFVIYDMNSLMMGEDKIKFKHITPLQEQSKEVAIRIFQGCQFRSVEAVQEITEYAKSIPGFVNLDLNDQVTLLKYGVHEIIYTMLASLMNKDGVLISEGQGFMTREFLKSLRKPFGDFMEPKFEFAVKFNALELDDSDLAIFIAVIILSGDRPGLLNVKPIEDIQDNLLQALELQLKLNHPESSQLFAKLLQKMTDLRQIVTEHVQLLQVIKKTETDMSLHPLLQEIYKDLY

Experiment [10] has the same target. The experiment can be described thus: qHTS assay for small molecule antagonists of peroxisome proliferator-activated receptor gamma signaling (AID 588537; active = well fitted inhibition curve with a large enough effect in the signal ratio, with a control signal flat, not every such curve was filed as active; the % refers to the signal ratio;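 also: reporter cells co-stimulated with 50 nM rosiglitazone agonist during compound treatment; % of control where 0% means no effect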). An outline of the steps:
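PPAR-gamma-UAS-bla HEK293 cells (3000/well, 1% charcoal/dextran-stripped FBS) were preincubated 6-6.5 h at 37 C, given titrated compounds, then stimulated with 50 nM rosiglitazone for 16 h. Beta-lactamase activity was read with CCF4 dye; IC50 came from Hill fits.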

The target in experiment [11] is Vitamin D3 receptor (Homo sapiens) (UniProt P11473). The experiment can be described thus: qHTS assay for small molecule antagonists of vitamin D receptor signaling (AID 588541).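 Also: receptor activated by calcitriol during compound treatment; series mostly up to about 77 µM; % is scaled to controls: 0 for no effect and ±100 for the full control effect.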 In a few lines:
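VDR-UAS-bla HEK293T cells (2000/well, 2% charcoal-stripped FBS) were treated with titrated compounds plus 1-alpha,25-dihydroxyvitamin D3 (50 nM or 3 nM final) for 16 h at 37 C. CCF4 beta-lactamase fluorescence was read; Hill fits gave IC50.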

Experiment [12] has the same target. As to the kind of experiment: qHTS assay for small molecule agonists of vitamin D receptor signaling (AID 588543).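 Also: 0% = DMSO basal and 100% = reference agonist control.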 An outline of the steps: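 Reporter cells (HEK293T, VDR-UAS-bla) were seeded in medium with 2% charcoal-stripped serum and incubated 5 h, then compounds in concentration series were added for 16 h at 37 °C. Stimulation was scaled between DMSO basal and 50 nM 1α,25-dihydroxyvitamin D3.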

Experiment [13] in a line: qHTS assay for small molecule agonists of retinoid X receptor alpha signaling (AID 588544).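 As to activation: 0% = DMSO basal wells and 100% = reference agonist.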 The settings on record: HEK293T RXRa-UAS-bla, beta-lactamase reporter, 18 h; 530 nm emission.
Experiment [14] addresses Retinoic acid receptor RXR-alpha (Homo sapiens) (UniProt P19793). The experiment is described as above.
For experiment [15], the target named is Thyroid hormone receptor beta (Homo sapiens) (UniProt P10828). The experiment can be described thus: qHTS assay for small molecule agonists of thyroid hormone receptor beta signaling (AID 588545). An outline of the steps: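 Cells (2500/well) were seeded, incubated 4 hrs at 37 C, dosed with a compound series, incubated 18 hrs, loaded with CCF4 dye for 2 hrs at RT, then read for fluorescence. Data were scaled between DMSO (0%) and 10 nM T3 (100%).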
Sequence of Thyroid hormone receptor beta (Homo sapiens) (P10828 whole entry, looked up): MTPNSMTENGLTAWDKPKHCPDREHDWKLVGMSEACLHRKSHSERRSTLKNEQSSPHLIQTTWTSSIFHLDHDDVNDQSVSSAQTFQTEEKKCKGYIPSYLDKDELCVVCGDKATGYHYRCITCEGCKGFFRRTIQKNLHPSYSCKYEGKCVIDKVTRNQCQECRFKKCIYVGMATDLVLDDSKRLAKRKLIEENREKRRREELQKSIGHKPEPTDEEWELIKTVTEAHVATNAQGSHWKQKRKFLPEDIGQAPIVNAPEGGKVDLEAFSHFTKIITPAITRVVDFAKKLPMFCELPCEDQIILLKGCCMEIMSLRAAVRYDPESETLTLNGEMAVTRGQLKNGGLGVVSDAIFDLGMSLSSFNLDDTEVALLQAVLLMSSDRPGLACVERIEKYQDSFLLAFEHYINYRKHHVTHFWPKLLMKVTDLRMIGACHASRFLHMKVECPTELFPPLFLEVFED

The nature of experiment [16]: qHTS assay for small molecule antagonists of retinoid X receptor alpha signaling (AID 588546; active = well fitted inhibition curve with a large enough effect in the signal ratio, with a control signal flat, not every such curve was filed as active; the % refers to the signal ratio; also: potency is read from the fitted curve at half-maximal effect). The settings on record: HEK293T RXRa-UAS-bla, beta-lactamase ratio, antagonist mode; measured here: W530 green channel, cytotoxicity proxy. In a few lines: (§2)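 Beta-lactamase reporter inhibition, read as CCF4 fluorescence ratio (ex 405, em 460/530 nm) after 2 h at RT. HEK293T UAS-bla cells, 2500/well, were stimulated with 9-cis-RA at 500 or 100 nM final alongside test compound for 18 h at 37 C.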

Experiment [17] addresses Retinoic acid receptor RXR-alpha (Homo sapiens) (UniProt P19793). Described as above. The conditions noted are these: HEK293T RXRa-UAS-bla, beta-lactamase ratio, antagonist mode. An outline of the steps:
as §2

Experiment [18] deals with Glucocorticoid receptor (Homo sapiens) (UniProt P04150). The experiment can be described thus: qHTS assay for small molecule agonists of glucocorticoid receptor signaling (AID 588532; active = well fitted curve in the direction sought with a large enough effect in the signal ratio, with a control signal flat; the % refers to the signal ratio;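 also: 100% = dexamethasone at 0.1 µM and 0% = DMSO only wells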). The conditions noted are these: HeLa MMTV-bla, beta-lactamase ratio, agonist, 18 h; stronger effect = higher value; percent of dexamethasone control, DMSO zero. An outline of the steps: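 Titration series, up to 92 uM, applied to GRE-bla HeLa cells for 18 h at 37 C. Detection by CCF4 FRET substrate after 2 h at RT.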
Sequence of Glucocorticoid receptor (Homo sapiens) (P04150 whole entry, looked up): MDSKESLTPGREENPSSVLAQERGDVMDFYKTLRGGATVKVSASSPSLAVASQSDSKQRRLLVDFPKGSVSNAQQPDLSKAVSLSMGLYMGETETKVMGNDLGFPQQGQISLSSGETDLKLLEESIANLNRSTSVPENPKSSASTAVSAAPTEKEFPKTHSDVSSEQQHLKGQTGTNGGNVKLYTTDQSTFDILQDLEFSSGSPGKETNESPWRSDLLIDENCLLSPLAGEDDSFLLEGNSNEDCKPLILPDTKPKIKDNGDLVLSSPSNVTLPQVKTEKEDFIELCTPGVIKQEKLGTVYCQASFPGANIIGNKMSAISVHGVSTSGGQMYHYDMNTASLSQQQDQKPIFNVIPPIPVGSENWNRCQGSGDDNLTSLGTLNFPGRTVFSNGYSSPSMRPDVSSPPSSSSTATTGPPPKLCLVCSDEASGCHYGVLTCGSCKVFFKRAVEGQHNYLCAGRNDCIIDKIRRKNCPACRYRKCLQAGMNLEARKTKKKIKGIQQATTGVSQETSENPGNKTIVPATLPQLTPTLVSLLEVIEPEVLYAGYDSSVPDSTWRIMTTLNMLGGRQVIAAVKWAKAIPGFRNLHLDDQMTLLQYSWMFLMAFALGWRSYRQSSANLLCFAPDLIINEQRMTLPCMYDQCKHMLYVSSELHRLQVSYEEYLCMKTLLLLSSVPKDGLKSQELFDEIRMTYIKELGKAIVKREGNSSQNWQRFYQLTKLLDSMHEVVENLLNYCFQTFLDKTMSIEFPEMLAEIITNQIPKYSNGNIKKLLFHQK

For experiment [19] the target is unchanged. As to the kind of experiment: qHTS assay for small molecule antagonists of glucocorticoid receptor signaling (AID 588533; active = well fitted inhibition curve with a large enough effect in the signal ratio, with a control signal flat, not every such curve was filed as active; the % refers to the signal ratio). An outline of the steps: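 Antagonist-mode qHTS: compound titrations added to GRE-bla HeLa cells, then dexamethasone 2 nM final; 18 h, 37 C. CCF4 FRET fluorescence normalized to dexamethasone and DMSO; IC50 from Hill fit.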

Each structure is given as a SMILES string. “And” between values parts separate entries of the source, which are not always exact repeats. Equal values may be shown once. Results filed as inconclusive are left out. The source made the active and inactive calls. Unless noted, calls follow the shape of the full dose curve.

Sequence of Retinoic acid receptor RXR-alpha (Homo sapiens) (P19793 whole entry, looked up): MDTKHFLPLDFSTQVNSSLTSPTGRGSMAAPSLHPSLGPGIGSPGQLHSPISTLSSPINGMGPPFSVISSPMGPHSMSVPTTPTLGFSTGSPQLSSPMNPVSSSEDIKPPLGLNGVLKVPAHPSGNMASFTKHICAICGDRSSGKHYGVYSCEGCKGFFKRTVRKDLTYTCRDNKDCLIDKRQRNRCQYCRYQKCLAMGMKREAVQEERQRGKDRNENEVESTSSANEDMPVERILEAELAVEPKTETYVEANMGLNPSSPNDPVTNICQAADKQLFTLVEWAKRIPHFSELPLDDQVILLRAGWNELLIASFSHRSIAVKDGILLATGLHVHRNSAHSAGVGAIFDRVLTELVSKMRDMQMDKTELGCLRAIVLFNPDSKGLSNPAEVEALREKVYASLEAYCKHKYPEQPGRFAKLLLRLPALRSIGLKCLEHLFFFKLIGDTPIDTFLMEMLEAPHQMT
Sequence of Vitamin D3 receptor (Homo sapiens) (P11473 whole entry, looked up): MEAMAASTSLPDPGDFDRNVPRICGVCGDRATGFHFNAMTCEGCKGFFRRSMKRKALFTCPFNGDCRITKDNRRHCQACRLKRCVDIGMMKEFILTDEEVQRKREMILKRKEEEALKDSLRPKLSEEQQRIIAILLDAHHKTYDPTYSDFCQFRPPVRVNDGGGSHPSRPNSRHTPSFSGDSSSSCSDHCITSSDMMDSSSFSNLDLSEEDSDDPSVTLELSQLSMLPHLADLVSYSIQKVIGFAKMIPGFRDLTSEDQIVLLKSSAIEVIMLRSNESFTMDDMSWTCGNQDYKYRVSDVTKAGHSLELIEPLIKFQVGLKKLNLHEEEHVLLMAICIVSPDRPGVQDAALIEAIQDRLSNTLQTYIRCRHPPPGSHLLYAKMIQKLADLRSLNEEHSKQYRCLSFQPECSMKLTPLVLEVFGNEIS
Sequence of Estrogen receptor (Homo sapiens) (P03372 whole entry, looked up): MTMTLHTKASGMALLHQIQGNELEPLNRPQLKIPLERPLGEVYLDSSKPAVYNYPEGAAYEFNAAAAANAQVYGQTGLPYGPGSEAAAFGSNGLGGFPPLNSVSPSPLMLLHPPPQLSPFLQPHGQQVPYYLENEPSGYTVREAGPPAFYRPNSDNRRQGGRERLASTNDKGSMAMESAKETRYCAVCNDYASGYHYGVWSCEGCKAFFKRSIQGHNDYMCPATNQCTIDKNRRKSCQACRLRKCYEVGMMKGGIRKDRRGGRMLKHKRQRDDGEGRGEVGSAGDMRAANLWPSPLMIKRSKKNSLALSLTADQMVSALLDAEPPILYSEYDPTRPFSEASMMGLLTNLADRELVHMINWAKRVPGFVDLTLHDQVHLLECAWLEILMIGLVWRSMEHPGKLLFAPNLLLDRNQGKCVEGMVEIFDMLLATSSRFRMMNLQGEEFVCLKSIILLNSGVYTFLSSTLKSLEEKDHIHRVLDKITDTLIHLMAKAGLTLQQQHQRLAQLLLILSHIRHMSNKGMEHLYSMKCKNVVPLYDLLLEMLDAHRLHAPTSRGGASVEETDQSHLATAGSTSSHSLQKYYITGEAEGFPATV

As to `CC1=CCC(C(C)(C)O)CC1` (centres undefined), the Potency entry in experiment [1], in [3] and in experiment [6] was “inactive” throughout. Besides, the result in experiment [2], in experiment [5], in experiment [8], in [9], in [10] and in experiment [11] was inactive. Moreover, the result in [12], in [14] and in [15] was inactive. Besides, the activation in experiment [4] was 3.37% (inactive). Moreover, the max response in experiment [7] was -21.9%; in experiment [13], -10.8%; in experiment [16] it was 1.88%; in experiment [17] it was -18.6% (inactive).
`CC(O)CO` (centres undefined): the Potency entry in experiment [1], in [3] and in [6] was “inactive” throughout. For the same compound, the call in experiment [2], in experiment [19], in experiment [8], in experiment [9], in experiment [10] and in [11] was inactive. Moreover, the compound was classed as inactive in experiment [12], in experiment [14] and in experiment [15]. For the same compound, the activation in [18] is -4.49% (inactive) and -3.73% (inactive). In addition, the max response in experiment [7] was 21.4% and -10.4%; in [13], -9.84% and -15.2%; in [16] it was -2.37% and -5.47%; in [17] it was 9.68% (inactive) and 0.556% (inactive).
For the compound `CC1(C)C(C=C(Cl)Cl)C1C(=O)OCc1cccc(Oc2ccccc2)c1` (centres undefined), the Potency entry in experiment [1] and in experiment [3] was “inactive” throughout. Moreover, the compound was called inactive in experiment [2], in [5], in experiment [19], in [8] and in experiment [11]. Besides, the activation in experiment [4] was 4.68% (inactive) [middle of 4 runs]. For the same compound, the figures for the max response in experiment [16] and in experiment [17] were -5.2% [middle of 4 runs] and -8.16% (inactive) [middle of 4 runs], respectively.
With `COC(F)(F)C(Cl)Cl`, in experiment [1], the Potency result is “inactive”.
On to `CC(C)(C)NC(=O)[C@@H]1C[C@@H]2CCCC[C@@H]2CN1C[C@@H](O)[C@H](Cc1ccccc1)NC(=O)[C@H](CC(N)=O)NC(=O)c1ccc2ccccc2n1`, for which the Potency in experiment [6] is 44.7 µM (active); in experiment [17] it was 22.4 µM (active). For the same compound, the outcome in experiment [11] and in [15] was inactive. The max response in experiment [16] was determined as 9.91%.
Consider `CO[C@H](C(=O)[C@@H](O)[C@@H](C)O)C1Cc2cc3cc(O[C@H]4C[C@@H](O[C@H]5C[C@@H](O)[C@H](O)[C@@H](C)O5)[C@@H](O)[C@@H](C)O4)c(C)c(O)c3c(O)c2C(=O)[C@H]1O[C@H]1C[C@@H](O[C@H]2C[C@@H](O[C@H]3C[C@](C)(O)[C@H](O)[C@@H](C)O3)[C@H](O)[C@@H](C)O2)[C@H](O)[C@@H](C)O1` (some centres undefined), for which, in experiment [1], the Potency result is “inactive”.
`CC(C(=O)O)c1ccc(N2Cc3ccccc3C2=O)cc1` (centres undefined): in [1], the Potency entry is “inactive”.
As for `CCCCCCCC(=O)O`, the Potency entry in experiment [1] and in [3] was “inactive” in each case. For the same compound, the outcome in experiment [2], in experiment [19], in experiment [9], in experiment [11], in experiment [12] and in experiment [14] was inactive. In addition, the result in experiment [15] was inactive. Also, the max response in experiment [13] was 23.4% and -6.86%; in experiment [16] it was -6.98% and -8.84%; in [17], 18.1% (inactive) and 2.05% (inactive).
